{
  "source": "PubChem BioAssay (NCATS)",
  "note": "Records with an inconclusive call do not appear. Calls of active or inactive are those of the source. Calls come from the whole dose curve; as a rule, active = well fitted activation curve with a large enough effect; inconclusive = small, poorly fitted or top-dose-only effect, or effect the other way; inactive = flat fitted curve, though single readings scatter.",
  "data": [
    {"test": "Cellular Toxicity (caspase-3) NIH 3T3 (AID 666);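 note: caspase signal read after 16 h compound exposure; 0% = DMSO basal and 100% = 100 µM tamoxifen stimulation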", "conditions": "NIH 3T3 caspase-3 activation, apoptosis/toxicity; series mostly up to 92.2 µM; caspase-3 activation: at the top concentration", "excerpt": "NIH Chemical Genomics Center [NCGC]\nNIH Molecular Libraries Screening Centers Network [MLSCN]\nNational Institutes of Environmental Health Sciences [NIEHS]\nNational Toxicology Program [NTP]\nWe have developed a 1536-well cell-based assay for quantitative high throughput screening (qHTS) against a number of cell lines to determine in vitro caspase 3/7 of small molecules. This particular assay uses the NIH 3T3 cell line which is derived from mouse fibroblasts.\nNCGC Assay Protocol Summary:\nThe Caspase-Glo 3/7 assay (Promega) is a homogeneous method to measure caspase-3 and caspase-7 activities in cultured cells. The quantitation of caspase 3/7 activity is based on the cleavage of a peptide-aminoluciferin substrate. After caspase cleaves the substrate the free aminoluciferin is liberated and serves as the substrate of luciferase, which generates the light. The luminescent signal is proportional to amount of caspase 3/7 activity present.\nUsing the Caspase-Glo 3/7 assay, the amount of caspase 3/7 activity was measured in the NIH 3T3 cell line with complete culture medium following compound treatment for 16 hours. The assay was performed in opaque white 1536-well plates. In the screen, tamoxifen and doxorubicin were used as positive controls. Library compounds were measured for their ability to cause the activation of caspase 3/7 in the cell line, as reflected by an increase in luminescence signal, in a concentration-dependent manner. Data were normalized to the controls for basal activity (DMSO only) and 100% stimulation (100 uM tamoxifen). AC50 values were determined from concentration-response data modeled with the standard Hill equation.\nqHTS protocol for caspase 3/7 assay in NIH 3T3 cells\n[Step] [Parameter] [Value] [Description]\n1. Reagent; 5 uL; 1000 NIH 3T3 cells/well\n2. Time; 5 hr; 37 °C incubation\n4. Controls; 23 nL; Tamoxifen 0.23 uM to 100 uM & Doxorubicin 7.0 pM to 100 uM\n5. Time; 16 hr; 37 °C incubation\n6. Reagent; 5 uL; Caspase-Glo 3/7 reagent\n7. Time; 20 min; Room Temperature\n8. Detection; Luminescence; Viewlux plate reader\nKeywords: caspase 3/7, apoptosis, NIH 3T3 cell line, luminescence, NTPHTS, NTPHTS_NCGC, NIEHS, EPA, DSSTox, MLSMR, MLSCN, NIH Roadmap, qHTS, NCGC", "values": [
      {"smiles": "CCCCCc1cc(O)cc(O)c1", "caspase-3 activation": "2.27% (inactive)"},
      {"smiles": "O=C(Cc1ccccc1)OCc1ccccc1", "caspase-3 activation": "0.176% (inactive)"},
      {"smiles": "CC(Cl)CCl", "note": "(stereo not given)", "caspase-3 activation": "-0.369% (inactive)"},
      {"smiles": "COc1cc(-c2ccc(N)c(OC)c2)ccc1N", "caspase-3 activation": "-6.11% (inactive)"},
      {"smiles": "ClC(Cl)c1ccccc1", "caspase-3 activation": "-15.4% (inactive)"},
      {"smiles": "Clc1ccc(C(Cl)(Cl)Cl)cc1Cl", "caspase-3 activation": "-0.813% (inactive)"},
      {"smiles": "Cc1cc(-c2ccc(N)c(C)c2)ccc1N", "caspase-3 activation": "-12.2% (inactive)"},
      {"smiles": "CC1CC(=O)O1", "note": "(stereo not given)", "caspase-3 activation": "0.245% (inactive)"},
      {"smiles": "CCBr", "caspase-3 activation": "-0.00907% (inactive)"},
      {"smiles": "CC(C)CC(C)N", "note": "(stereo not given)", "caspase-3 activation": "0.213% (inactive)"},
      {"smiles": "Nc1cc(Cl)cc(Cl)c1", "caspase-3 activation": "1.8% (inactive)"},
      {"smiles": "c1ccc(C2CO2)cc1", "note": "(stereo not given)", "caspase-3 activation": "-1.57% (inactive)"},
      {"smiles": "c1ccc(Nc2ccc(Nc3ccccc3)cc2)cc1", "caspase-3 activation": "-4.54% (inactive)"},
      {"smiles": "OC[P+](CO)(CO)CO", "caspase-3 activation": "21.6% (inactive)"},
      {"smiles": "N#CC(Cl)(Cl)Cl", "caspase-3 activation": "0.232% (inactive)"},
      {"smiles": "Cc1ccc2c(C)cccc2c1", "caspase-3 activation": "1.91% (inactive)"},
      {"smiles": "c1ccc(OCC2CO2)cc1", "note": "(stereo not given)", "caspase-3 activation": "9.5% (inactive)"},
      {"smiles": "CN=C=O", "caspase-3 activation": "4.3% (inactive)"},
      {"smiles": "ClCC(Br)CBr", "note": "(stereo not given)", "caspase-3 activation": "0.0265% (inactive)"},
      {"smiles": "BrCCc1ccccc1", "caspase-3 activation": "-1.44% (inactive)"},
      {"smiles": "Nc1ccc(Cc2ccc(N)cc2)cc1", "caspase-3 activation": "0.0733% (inactive)"},
      {"smiles": "C=CCOCC1CO1", "note": "(stereo not given)", "caspase-3 activation": "2.38% (inactive)"},
      {"smiles": "Cc1cc(C)cc(OP(=O)(Oc2cc(C)cc(C)c2)Oc2cc(C)cc(C)c2)c1", "caspase-3 activation": "-5.97% (inactive)"},
      {"smiles": "c1ccc(P(c2ccccc2)c2ccccc2)cc1", "caspase-3 activation": "-2.09% (inactive)"},
      {"smiles": "CCCBr", "caspase-3 activation": "-4.5% (inactive)"},
      {"smiles": "Brc1ccc(Oc2ccc(Br)cc2Br)c(Br)c1", "caspase-3 activation": "0.617% (inactive)"},
      {"smiles": "O=C(O)c1cccc(Cl)c1", "caspase-3 activation": "-8.76% (inactive)"},
      {"smiles": "O=[N+]([O-])c1ccccc1O", "caspase-3 activation": "-2.58% (inactive)"},
      {"smiles": "O=[N+]([O-])c1ccc2c3c(cccc13)CC2", "caspase-3 activation": "-2.44% (inactive)"},
      {"smiles": "COc1ccccc1N", "caspase-3 activation": "-6.42% (inactive)"},
      {"smiles": "N#C/C(N)=C(/N)C#N", "caspase-3 activation": "5.1% (inactive)"},
      {"smiles": "CC(C)(Cl)Cl", "caspase-3 activation": "-0.0937% (inactive)"},
      {"smiles": "Cc1ccc(N)cc1Cl", "caspase-3 activation": "-4.03% (inactive)"},
      {"smiles": "Oc1ccc(Cl)c(Cl)c1", "caspase-3 activation": "-5.38% (inactive)"},
      {"smiles": "Nc1ncc([N+](=O)[O-])s1", "caspase-3 activation": "-2.64% (inactive)"},
      {"smiles": "N#CCBr", "caspase-3 activation": "-1.66% (inactive)"},
      {"smiles": "CCCCCCCCCCCOC(=O)c1ccccc1C(=O)OCCCCCCCCCCC", "caspase-3 activation": "1.76% (inactive)"},
      {"smiles": "ClC(Cl)(Cl)C(Cl)(Cl)Cl", "caspase-3 activation": "2.09% (inactive)"},
      {"smiles": "C/C=C/CC#N", "caspase-3 activation": "0.88% (inactive)"},
      {"smiles": "Nc1ccc(Oc2ccc(N)cc2)cc1", "caspase-3 activation": "-2.73% (inactive)"}
    ]}
  ]
}
